Hits are enriched below; roughly 4.3% of the tested compounds scored in any of these assays.
FGF22 binding = binders of human FGF22 protein, primary screen, FGF22 synaptogenesis inhibitor project, biophysical, thermal shift, single point | 340,000 compounds, 1.5% hits | AID 651658, 2012 | Fibroblast growth factor 22 (Homo sapiens), Q9HCT0 | activity (Tm shift, normalised), % at 9.99 µM | recombinant FGF22 thermal shift, SYPRO orange fluorescence; percent of sucrose octasulfate shift, DMSO zero;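 active = mean Tm shift, scaled 0 neutral to 100 positive control, at about 1.3% or above, every replicate too, limit read from the data; inconclusive = no clear call, values can overlap the other calls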
Target sequence (Q9HCT0 whole entry, looked up): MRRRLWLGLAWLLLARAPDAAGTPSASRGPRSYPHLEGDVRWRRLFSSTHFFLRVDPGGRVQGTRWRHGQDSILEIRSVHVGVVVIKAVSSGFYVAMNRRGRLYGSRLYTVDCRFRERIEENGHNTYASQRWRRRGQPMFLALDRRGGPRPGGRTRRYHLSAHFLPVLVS
Wnt act = Wnt/beta-catenin pathway activators, primary screen, cell-based, plate reader, single point. Wnt/beta-catenin reporter cell assay, activator. activation, % at 9.35 µM. 300,000 compounds, 1.2% hits. AID 743398, 2014; in the data active = activation above about 30%, passing the limit was not always enough; inconclusive = no clear call, values can overlap the other calls
SMARCA2 act = SMARCA2 (BRM) function activators, primary screen, cell-based, luminescence, high throughput. 370,000 compounds, 1% hits. activation, % at 9.1 µM. MG213 cells, MMTV-luciferase reporter, dexamethasone, overnight; in the data active = activation above about 7.8%
esBAF inh = Bmi1 luciferase reporter increase in mESCs, primary screen, esBAF inhibitor project, mouse ES cells, Bmi1 luciferase knock-in, single point; 24 h; 100% = twice the neutral-well signal; reporter increase, % at 12.5 µM; 350,000 compounds, 2% hits; in the data active = activation above about 40%; inconclusive = no clear call, values can overlap the other calls;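 note: a rise in the Bmi1 reporter signal indicates esBAF inhibition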
MLL AF4-AF9 inh = inhibitors of AF4 peptide binding to AF9, primary screen, biochemical, AlphaScreen, biotin-AF4 peptide, FLAG-AF9, single point; Protein AF-9 (Homo sapiens), P42568; inhibition, % at 10 µM; 350,000 compounds, 0.47% hits; AID 651704, 2012;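 active = every replicate reaching a set inhibition limit, whatever the replicate mean, cut at about 25% in these data; inconclusive = mean inhibition reaches that limit but some replicates miss it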
Target sequence (P42568 whole entry, looked up): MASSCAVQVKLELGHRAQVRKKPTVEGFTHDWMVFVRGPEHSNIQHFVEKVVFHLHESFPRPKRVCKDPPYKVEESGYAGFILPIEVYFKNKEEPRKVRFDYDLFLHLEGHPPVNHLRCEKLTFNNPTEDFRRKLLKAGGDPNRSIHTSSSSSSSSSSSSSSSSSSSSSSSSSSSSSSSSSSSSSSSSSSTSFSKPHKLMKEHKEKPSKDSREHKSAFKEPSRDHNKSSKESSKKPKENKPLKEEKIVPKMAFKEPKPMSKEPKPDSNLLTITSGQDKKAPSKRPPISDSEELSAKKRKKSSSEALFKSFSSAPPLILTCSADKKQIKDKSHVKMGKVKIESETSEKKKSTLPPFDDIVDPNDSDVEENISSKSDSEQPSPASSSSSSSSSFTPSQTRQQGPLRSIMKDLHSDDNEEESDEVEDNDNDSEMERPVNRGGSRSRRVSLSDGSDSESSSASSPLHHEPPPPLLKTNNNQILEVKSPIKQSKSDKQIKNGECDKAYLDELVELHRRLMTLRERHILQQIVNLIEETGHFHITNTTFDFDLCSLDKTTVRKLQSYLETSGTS
MITF TRPM1 HTS = activators of MITF-driven TRPM1 promoter reporter, primary screen, cell-based, SK-MEL-5, luciferase, single point | 300,000 compounds, 0.75% hits | SK-MEL-5 TRPM1-promoter luciferase, 24 h; % of positive control, neutral wells = 0 | AID 588334, 2011 | activation, % at 12.5 µM;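 active = mean activation of at least 80% with every replicate also reaching 80%; inconclusive = mean reaches 80% but some replicate falls short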
Large screens that a line does not name were inactive.

COc1ccc(-c2cnc(C(O)c3ccc(-c4ccccc4)cc3)[nH]2)cc1 (stereo unspecified)	none (no result: MITF TRPM1 HTS)
Cc1c2ccccc2nc2c(F)c(NCCO)c(F)c(F)c12	none (no result: FGF22 binding, esBAF inh, MLL AF4-AF9 inh)
CCn1c(SCC(=O)Nc2nccs2)nnc1C1CC1	none
N#Cc1nc(COc2ccccc2Cl)oc1N1CCCCCC1	none
C=CCn1c(C)csc1=Nc1ccccc1C	MLL AF4-AF9 inh 27.1
CCN(CC)C(=S)SC1=CCS(=O)(=O)C1	none (no result: esBAF inh)
CCN(Cc1cn(Cc2ccccc2)nn1)S(=O)(=O)c1ccc(N2CCCC2)cc1Br	none (no result: FGF22 binding, Wnt act, esBAF inh, MLL AF4-AF9 inh, MITF TRPM1 HTS)
CN(C)C(=O)c1cc(C(=O)c2ccccc2Cl)c[nH]1	FGF22 binding 43.0 (no result: Wnt act)
COc1ccc(NC(=O)c2cccc(OS(=O)(=O)N(C)C)c2)cc1	Wnt act 55
O=C1C2C3CCC(C3)C2C(=O)N1c1ccc(OS(=O)(=O)c2ccccc2)cc1 (stereo unspecified)	Wnt act 34 (no result: esBAF inh)
CCOc1ccc(C=NNC(=O)c2cc(-c3ccc(Cl)cc3)n[nH]2)cc1	none (no result: FGF22 binding, Wnt act, esBAF inh, MLL AF4-AF9 inh, MITF TRPM1 HTS)
N#CCC(=O)N/N=C\c1ccc(OC/C=C/c2ccccc2)cc1	MITF TRPM1 HTS 122
C[C@@H]1CN([C@H](C)CO)C(=O)c2cc(C#Cc3cccc(F)c3)cnc2O[C@@H]1CN(C)C(=O)C1CC1	none (no result: Wnt act, SMARCA2 act, MITF TRPM1 HTS)
O=C(Nc1cccc(/C=C/c2ccccn2)c1)c1ccc(-n2cncn2)c([N+](=O)[O-])c1	esBAF inh 44
O=C(OCc1cn([C@@H]2C[C@H](c3ccccc3)N(Cc3cccs3)C[C@H]2O)nn1)c1ccccc1	FGF22 binding 44 (no result: MITF TRPM1 HTS)
CCOc1ccc(OCCn2nnc3ccccc3c2=O)cc1	FGF22 binding 44, Wnt act inconclusive (no result: esBAF inh)
c1ccc2sc(-c3ccncc3)nc2c1	Wnt act 42 (no result: esBAF inh)
COc1ccc(Br)cc1/C=N/NC(=O)c1cc(OC)c(OC)c(OC)c1	none (no result: FGF22 binding, esBAF inh, MLL AF4-AF9 inh)
CSc1ccccc1NC(=O)c1cc(-c2cccs2)on1	none (no result: FGF22 binding, MLL AF4-AF9 inh)
Cc1ccc(NC(=O)COc2ccccc2[N+](=O)[O-])nc1	Wnt act 53.9
Cn1nnc(NC(=S)NC(=O)c2ccc(-c3ccc(Br)cc3)o2)n1	Wnt act 49 (no result: esBAF inh)
CCOc1ccc(-c2cc(C(=O)NCc3ccc(F)cc3)[nH]n2)c(C)c1	none (no result: MITF TRPM1 HTS)
Cc1ccc(S(=O)(=O)N2C[C@H]3C(=O)C[C@@H](c4ccccc4F)N(S(=O)(=O)c4ccc(C)cc4)[C@H]3C[C@H]2c2cccc3ccccc23)cc1	FGF22 binding 43.2 (no result: MITF TRPM1 HTS)
COc1ccc2oc(C(=O)N3CCCc4ccccc43)c(C)c2c1	esBAF inh 74.8
CC(C)CCNCC(O)CON=C1c2ccccc2-c2ccccc21 (stereo unspecified)	MLL AF4-AF9 inh 27 (no result: esBAF inh)
c1ccc(Sc2ncnc3c2oc2ccccc23)cc1	esBAF inh 71 (no result: FGF22 binding, Wnt act, SMARCA2 act, MLL AF4-AF9 inh)
Cc1cc(C)n(CC(C)NC(=O)c2cc(COc3c(F)cccc3F)on2)n1 (stereo unspecified)	none (no result: esBAF inh)
COc1ccc2oc(=O)cc(C)c2c1	none (no result: FGF22 binding, Wnt act, esBAF inh, MLL AF4-AF9 inh)
CCOc1ccc(C(=O)Nc2cc(NC(=O)c3ccc(OCC)c(Cl)c3)cc(C(=O)O)c2)cc1Cl	none
O=C(C(c1ccccc1)N1CCOCC1)N1CCOCC1 (stereo unspecified)	none (no result: FGF22 binding, Wnt act, esBAF inh, MLL AF4-AF9 inh)
Cc1ccc2c(c1)COc1c3ccc(C(=O)NCCO)cc3nn1-2	Wnt act 52, esBAF inh 62, MITF TRPM1 HTS 102
Cc1ccsc1/C=N\NC(=O)c1ccc2c(c1)OCO2	Wnt act 39 (no result: FGF22 binding, MITF TRPM1 HTS)
CCc1ccc(C(=O)Nc2ccc3nc(C)ccc3c2)cc1	MITF TRPM1 HTS 99
CO[C@H]1CN(C)C(=O)c2ccc(NC(=O)C3CCCCC3)cc2OC[C@H](C)N(C(=O)c2ccccc2)C[C@@H]1C	none (no result: Wnt act, SMARCA2 act, MITF TRPM1 HTS)
CC(=O)Nc1cc2c(cc1Br)-c1ccccc1C2	esBAF inh 56
Cc1cccc(-c2nc(N)nc(N)n2)c1	none (no result: esBAF inh)
C[C@@H]1CN([C@@H](C)CO)C(=O)CCCn2cc(nn2)CO[C@@H]1CN(C)C(=O)c1ccc2ccn(C)c2c1	none (no result: FGF22 binding, Wnt act, SMARCA2 act, MLL AF4-AF9 inh, MITF TRPM1 HTS)
O=C(C[C@H]1C[C@@H]2c3cc(NC(=O)NC4CCCCC4)ccc3O[C@@H]2[C@@H](CO)O1)NCc1ccccc1	none (no result: Wnt act, SMARCA2 act, MITF TRPM1 HTS)
COCC(=O)Nc1ccc2c(c1)C(=O)N(C)C[C@H](OC)[C@@H](C)CN(C(=O)Cc1ccccn1)[C@H](C)CO2	none (no result: Wnt act, SMARCA2 act, MITF TRPM1 HTS)
O=C(NNC(=O)c1cccs1)c1ccc(F)cc1	FGF22 binding 43.1
O=C(COc1ccc(S(=O)(=O)N2CCCCC2)cc1Cl)N1CCCC1	none
Cc1ccc(-n2ncc3c(NCc4ccccn4)ncnc32)c(C)c1	none (no result: FGF22 binding, Wnt act, MLL AF4-AF9 inh)
O=C(COC(=O)c1ccc(N2CCCC2=O)cc1)Nc1ccccc1	none
O=[N+]([O-])c1ccc(Cc2nnc(-c3ccc(F)cc3)o2)cc1	Wnt act inconclusive, MITF TRPM1 HTS inconclusive (no result: esBAF inh)
CN(C(=O)CSc1nc2ccccc2s1)c1c(N)n(Cc2ccccc2)c(=O)[nH]c1=O	FGF22 binding 43 (no result: esBAF inh)
CC(=O)Nc1ccc2c(c1)C(=O)N(C)[C@H]1CC[C@@H](CC(=O)NCC3CCCCC3)O[C@H]1CO2	none (no result: Wnt act, SMARCA2 act, MLL AF4-AF9 inh, MITF TRPM1 HTS)
O=C(Nc1cccs1)Nc1ccccc1Cl	esBAF inh 44 (no result: FGF22 binding, Wnt act, MLL AF4-AF9 inh)
CC(=O)c1ccc(NC(=O)CCc2nnc3ccc(N4CCC5(CC4)OCCO5)nn23)cc1	esBAF inh 54
Cc1ccc(-c2[nH]n3c(=O)c4c(nc3c2C)CCCC4)cc1	esBAF inh 53 (no result: FGF22 binding, Wnt act, MLL AF4-AF9 inh, MITF TRPM1 HTS)
N#C[C@H]1[C@H](c2ccc(C#Cc3ccccc3F)cc2)[C@@H](CO)N1C(=O)C1CCCC1	none (no result: FGF22 binding, Wnt act, SMARCA2 act, esBAF inh, MITF TRPM1 HTS)
O=C(C[C@@H]1C[C@@H]2c3cc(NC(=O)C4CCC4)ccc3O[C@@H]2[C@@H](CO)O1)NCc1cc(F)ccc1F	none (no result: Wnt act, SMARCA2 act, MITF TRPM1 HTS)
O=C(N/N=C/c1cccc(OCc2ccccc2)c1)c1cccs1	Wnt act 39, esBAF inh 46 (no result: FGF22 binding, MLL AF4-AF9 inh, MITF TRPM1 HTS)
COc1ccc(N=Nc2c(C)[nH]c3ccccc23)cc1	MLL AF4-AF9 inh 26
Cc1ccccc1C(=O)NNC(=S)NC(=O)c1cccnc1	FGF22 binding 43
C[C@@H]1C[C@@H]2OC(=O)[C@]3(C)[C@H]2[C@@H](OC3(C)O)[C@]2(C)C(=O)C=C[C@H]12 (stereo partly specified)	none
Cc1ccc(CNCC(=O)Nc2ccc(C)cc2Br)cc1	FGF22 binding 44
CCC(c1nc2ccccc2[nH]1)n1c(-c2ccc3cc[nH]c3c2)nc2ccccc21 (stereo unspecified)	FGF22 binding 1.5 (no result: esBAF inh, MLL AF4-AF9 inh, MITF TRPM1 HTS)
N#Cc1nc(COc2ccccc2)oc1N1CCCCC1	esBAF inh 60
Clc1ccc(-n2c(SCc3cccc4ccccc34)nnc2-c2ccccn2)cc1	none (no result: FGF22 binding, Wnt act, esBAF inh, MLL AF4-AF9 inh, MITF TRPM1 HTS)
O=C(O)c1ccc(N/N=C/c2cccc3cccnc23)cc1	Wnt act 40.8 (no result: esBAF inh)
COc1cccc2cc(-c3nc4ccccc4o3)c(=O)oc12	Wnt act 42
CCCc1cc(C(=O)Nc2ccc(C(C)=O)cc2)no1	none
